In PubChem BioAssay (NCATS):
A number with no mark means an inactive call. Calls come from the whole dose curve.

Experiment: qHTS drug screen for cell cycle checkpoint inhibitors in PARPi-resistant BRCA-mutant ovarian cancer cell lines. (AID 1963452)
Conditions: PEO1/OlaR viability, CellTiter-Glo luminescence, 96 h; stronger effect = lower value
Method in brief: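 PEO1, PEO4 and PEO1/OlaR ovarian cancer cells, 600 per well, exposed 96 h at 37C to a dilution series. Viability read by CellTiter-Glo luminescence, normalized to DMSO and empty wells; activity summarized as Z-AUC.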

Row | SMILES | Z-AUC
1 | COc1cc2c(Nc3ccc(Cl)c(Cl)c3F)ncnc2cc1OCC1C[C@@H]2CN(C)C[C@@H]2C1 (stereo partly specified) | -0.294
2 | Cc1cc(Nc2ncc(Cl)c(Nc3ccccc3S(=O)(=O)C(C)C)n2)c(OC(C)C)cc1C1CCNCC1 | -1.77
3 | CN1CC[C@@H](NC(=O)Nc2ccc(C#N)cc2)C[C@@H]1c1nc2ccccc2[nH]1 | -0.312
4 | CC(C)N(C[C@H]1O[C@@H](n2cnc3c(N)ncnc32)[C@H](O)[C@@H]1O)C1CC(CCc2nc3ccc(C(C)(C)C)cc3[nH]2)C1 (stereo partly specified) | 1.59
5 | CCS(=O)(=O)N1CCC([C@@H](C)n2c(C)c(C(=O)NCc3c(OC)cc(C)[nH]c3=O)c3ccccc32)CC1 | -0.188
6 | C=C1CC[C@@H]2[C@](C)(CO)[C@H](O)CC[C@@]2(C)[C@@H]1C/C=C1/C(=O)OC[C@H]1O | 0.643
